Some test systems named below: SK-MEL-2 melanoma; EKVX NSCLC; SN12C renal; UO-31 renal; TK-10 renal; ACHN renal; CAKI-1 renal; A498 renal; CCRF-CEM leukemia; MOLT-4 leukemia; SR leukemia; RPMI-8226 leukemia; OVCAR-8 ovarian; OVCAR-5 ovarian; OVCAR-4 ovarian; SK-OV-3 ovarian; IGROV1 ovarian; OVCAR-3 ovarian; HS 578T breast; NCI/ADR-RES ovarian.
Common to all, as to assay: NCI-60 one-dose screen, 48 h (100 = growth as untreated, 0 = no growth, -100 = all killed)
Holding throughout (conditions): 10 µM unless noted

Each structure is given as a SMILES string. About 83,000 compounds went through this panel and 20% of them were active in at least one assay; those are over-represented in the sample as a whole.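 In brief: 96-well plates, 48 h treatment, single concentration, percent growth endpoint.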 Unmarked numbers belong to inactive results. Active and inactive are the calls of the source. How the source made its calls: active means growth percent below 10; inactive means the rest.

Take `CN(C)c1nc(NCCNS(=O)(=O)c2ccc(C(=O)/C=C/c3ccc(F)cc3)cc2)nc(N2CCOCC2)n1`: the growth in the test on SK-MEL-2 melanoma was 62.2%; with EKVX NSCLC, 59%; in the test on SN12C renal, 64.3%; in the test on UO-31 renal, 60.1%; with TK-10 renal it was 72.2%; in the test with ACHN renal it was 78.6%. The growth with CAKI-1 renal is 57.3%; with A498 renal it was 86.5%; in the test on CCRF-CEM leukemia, 22.5%; in the test on MOLT-4 leukemia, -6.53% (active); in the test on SR leukemia, -25.7% (active); in the test with RPMI-8226 leukemia, -28.4% (active). The growth is 42.3% in the test on OVCAR-8 ovarian; 96% in the test on OVCAR-5 ovarian; 64.5% with OVCAR-4 ovarian; 82.5% in the test with SK-OV-3 ovarian; -44.9% (active) in the test on IGROV1 ovarian; 64.1% in the test on OVCAR-3 ovarian. Besides, the growth with HS 578T breast was 73.5%; in the test with NCI/ADR-RES ovarian, 49.3%.
Regarding `Cc1cc(Cl)ccc1NC(=O)Nc1ccc(-c2ccc3c(c2)NC(=O)/C3=C\c2ccc[nH]2)cc1`, the growth in the test on SK-MEL-2 melanoma was 121%; in the test on EKVX NSCLC, 67.5%; in the test on SN12C renal it was 97.6%; in the test on UO-31 renal it was 78.3%; in the test on TK-10 renal, 115%; in the test with ACHN renal, 98.8%. Further, the growth in the test with CAKI-1 renal is 99%; in the test with A498 renal, 119%; in the test on CCRF-CEM leukemia, 97.8%; with MOLT-4 leukemia it was 86.2%; in the test on SR leukemia, 69.3%; in the test with RPMI-8226 leukemia, 100%. The growth in the test with OVCAR-8 ovarian is 104%; in the test on OVCAR-5 ovarian, 108%; in the test with OVCAR-4 ovarian it was 84.7%; in the test on SK-OV-3 ovarian, 125%; in the test with IGROV1 ovarian, 96.2%; in the test on OVCAR-3 ovarian it was 119%. Further, the growth with HS 578T breast was 102%; in the test with NCI/ADR-RES ovarian it was 104%.
On to `COC(=O)c1cccc(Oc2ccc(NC(=O)Nc3cc(C(F)(F)F)ccc3F)cc2)c1`, for which the growth in the test with SK-MEL-2 melanoma was 73.1%; in the test with EKVX NSCLC, 60.9%; in the test on SN12C renal, 75.7%; in the test with UO-31 renal it was 73.9%; with TK-10 renal, 88.5%; in the test with ACHN renal, 56.4%. For the same molecule, the growth in the test with CAKI-1 renal is 62.4%; in the test with A498 renal it was 94.9%; in the test with CCRF-CEM leukemia, 65%; with MOLT-4 leukemia, 64.7%; in the test with SR leukemia, 26.9%; in the test with RPMI-8226 leukemia, 62.8%. The growth is 40.3% in the test with OVCAR-8 ovarian; 87.1% in the test on OVCAR-5 ovarian; 55.4% in the test on OVCAR-4 ovarian; 87.6% with SK-OV-3 ovarian; 56.7% in the test on IGROV1 ovarian; 78.5% with OVCAR-3 ovarian. The growth in the test with HS 578T breast was 4.44% (active); with NCI/ADR-RES ovarian it was 73.9%.
For the molecule `O=C(NNC(=S)NC(=O)c1ccccc1)c1ccc(OCc2nc3ccc(Cl)cc3[nH]2)cc1`, the growth with SK-MEL-2 melanoma was -47.3% (active); in the test with EKVX NSCLC, -53% (active); in the test with SN12C renal, -80.2% (active); in the test on UO-31 renal, -76.1% (active); with TK-10 renal it was 11.2%; in the test with ACHN renal, -43% (active). For the same molecule, the growth with CAKI-1 renal is -1.67% (active); with A498 renal it was -55% (active); in the test with CCRF-CEM leukemia it was 2.87% (active); with MOLT-4 leukemia, 2.46% (active); in the test on SR leukemia, 0.144% (active); with RPMI-8226 leukemia, 5.01% (active). Further, the growth is -9.91% (active) in the test with OVCAR-8 ovarian; -43.7% (active) with OVCAR-5 ovarian; 16.3% in the test with OVCAR-4 ovarian; -17.5% (active) in the test on SK-OV-3 ovarian; -46.5% (active) in the test with IGROV1 ovarian; 10.5% with OVCAR-3 ovarian. Also, the growth was 3.54% (active) in the test on HS 578T breast and -25.3% (active) in the test on NCI/ADR-RES ovarian.
Regarding `CN1CCN(CCS(=O)(=O)Nc2cc(-c3ccc4ncnc(Nc5ccc(F)c(Cl)c5)c4c3)cnc2Cl)CC1`, the growth with SK-MEL-2 melanoma is -52.2% (active); in the test on EKVX NSCLC, -22.2% (active); with SN12C renal, 27.7%; with UO-31 renal, 18.2%; in the test on TK-10 renal, 1.24% (active); in the test with ACHN renal, 23.2%. Also, the growth with CAKI-1 renal is 6.32% (active); in the test with A498 renal it was -30.9% (active); in the test on CCRF-CEM leukemia, 8.02% (active); with MOLT-4 leukemia, -49.7% (active); with SR leukemia it was -45.4% (active); with RPMI-8226 leukemia it was 75.2%. The growth in the test on OVCAR-8 ovarian was 22.4%; in the test with OVCAR-5 ovarian, 16%; with OVCAR-4 ovarian, 32.3%; with SK-OV-3 ovarian, 3.06% (active); in the test on IGROV1 ovarian, -34.8% (active); in the test with OVCAR-3 ovarian, -31.7% (active). In addition, the growth in the test with HS 578T breast is -23.3% (active); with NCI/ADR-RES ovarian it was 78.4%.
For the molecule `COc1ccccc1Nc1nnc(-c2c[nH]c3ccccc23)o1`, the growth in the test with SK-MEL-2 melanoma was -13.6% (active); with EKVX NSCLC, 10.2%; with SN12C renal, 14.5%; in the test with UO-31 renal, 32.5%; in the test with TK-10 renal, 22.8%; with ACHN renal it was 23.1%. The growth in the test with CAKI-1 renal was 22%; with A498 renal, 81.9%; in the test on CCRF-CEM leukemia it was 8.16% (active); in the test with MOLT-4 leukemia, 1.78% (active); in the test on SR leukemia it was 1.74% (active); in the test on RPMI-8226 leukemia it was -12.4% (active). For the same molecule, the growth in the test with OVCAR-8 ovarian is 11.8%; in the test on OVCAR-5 ovarian it was 32.1%; in the test with OVCAR-4 ovarian, 64.3%; in the test with SK-OV-3 ovarian, 15.4%; in the test on IGROV1 ovarian it was 16.8%; with OVCAR-3 ovarian, 12.9%. In addition, the results for the growth in the test with HS 578T breast and with NCI/ADR-RES ovarian were 9.82% (active) and -35.9% (active), respectively.
For the molecule `CC1=C(C(=O)Nc2ccccc2)C(c2cccc(Cl)c2Cl)n2c(nc3ccccc32)N1` (stereo not given), the growth was 75.2% in the test on SK-MEL-2 melanoma; 46.3% with EKVX NSCLC; 53.4% in the test on SN12C renal; 33.7% with UO-31 renal; 57.8% in the test with TK-10 renal; 42.5% in the test on ACHN renal. Also, the growth was 36.4% with CAKI-1 renal; 35% with A498 renal; 29.8% in the test on CCRF-CEM leukemia; 7.7% (active) in the test on MOLT-4 leukemia; 6.58% (active) with SR leukemia; 37% with RPMI-8226 leukemia. Moreover, the growth in the test with OVCAR-8 ovarian was 66.6%; in the test with OVCAR-5 ovarian it was 82.8%; in the test on OVCAR-4 ovarian, 49.4%; in the test with SK-OV-3 ovarian it was 84.3%; with IGROV1 ovarian it was 54.9%; with OVCAR-3 ovarian, 42.2%. Besides, the figures for the growth with HS 578T breast and in the test on NCI/ADR-RES ovarian were 66% and 46.3%, respectively.
